SENP8 block-1 = blocks human SENP8 cleavage of Nedd8 substrate; recombinant SENP8, Nedd8 substrate fluorescence; inhibition, % at 20 µM; hit rate 0.64% among 360,000; AID 602440; in the data active means inhibition mostly above about 40%, no sharp cut-off; inactive means mostly below about 27%
Target sequence (Q96LD8 whole entry, looked up): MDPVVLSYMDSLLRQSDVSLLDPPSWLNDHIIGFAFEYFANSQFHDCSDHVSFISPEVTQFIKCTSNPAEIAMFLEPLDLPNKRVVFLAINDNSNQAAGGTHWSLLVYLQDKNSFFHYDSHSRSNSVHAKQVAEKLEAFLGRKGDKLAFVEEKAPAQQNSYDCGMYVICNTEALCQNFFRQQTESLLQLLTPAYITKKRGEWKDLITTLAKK
SENP7 block = blocks the human protease SENP7. Q9BQF6. recombinant SENP7, Z-RLRGG-aminoluciferin luminescence, 40 min. inhibition, % at 5 µM. hit rate 1.5% among 330,000;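 active means inhibition above about 50% at the single test dose, limit read from the data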;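 further: plate controls were DMSO with enzyme for no effect and no enzyme buffer wells for full effect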
Target sequence (Q9BQF6 706-1050 limits assumed): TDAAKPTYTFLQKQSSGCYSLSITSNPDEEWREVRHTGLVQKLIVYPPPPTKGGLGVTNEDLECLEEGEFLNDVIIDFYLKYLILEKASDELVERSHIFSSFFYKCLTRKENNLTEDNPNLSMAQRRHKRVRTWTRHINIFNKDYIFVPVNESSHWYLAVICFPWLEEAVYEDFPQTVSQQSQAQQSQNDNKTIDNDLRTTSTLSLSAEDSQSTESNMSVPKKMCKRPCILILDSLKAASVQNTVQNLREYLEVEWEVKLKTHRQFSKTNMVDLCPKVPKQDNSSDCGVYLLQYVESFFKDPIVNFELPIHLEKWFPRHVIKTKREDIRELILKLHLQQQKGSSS
SENP6 inh = SENP6 protease inhibition; Q9GZR1; AID 2599; hit rate 1.8% among 330,000; Recombinant SENP6 catalytic domain, aminoluciferin luminescence; inhibition, % at 10 µM;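 active means inhibition above about 50% at the single tested dose, limit read from the data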;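 further: plate controls were DMSO wells with enzyme for no effect and DMSO wells lacking enzyme for full effect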
SENP8 block-2 = inhibitors of human SENP8 protease | hit rate 1.2% among 330,000 | Q96LD8 | purified SENP8, Z-RLRGG-aminoluciferin cleavage, luminescence | inhibition, % at 10 µM; in the data active means inhibition above about 50%
HSP90 refold inh = HSP90 refolding inhibition in rabbit reticulocyte lysate; luciferase refolding luminescence, 3 h; inhibition, % at 5.6 µM; hit rate 0.91% among 290,000;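 active means inhibition above the screen-wide mean plus 3 SD, computed separately per campaign, cut at about 16% in these data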;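 further: 0% = DMSO wells and 100% = 60 µM geldanamycin wells; inhibitors lower the luminescence because luciferase stays unfolded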
SENP8 inh conf = SENP8 (human) inhibition, single concentration confirmation | hit rate 15% among 1,400 | shares compounds with SENP8 block-1 | inhibition, % at 25 µM | AID 624319 | purified SENP8, Nedd8-AMC/pro-Nedd8 cleavage fluorescence, 30 min; in the data active means inhibition mostly above about 39%, no sharp cut-off; inactive means mostly below about 34%
* = called active by the depositor; i = inactive; · = not tested or not shown; ! = not confirmed by another sample. Most compounds without a hit are left out; they make up all but 2.7% or so of the library.

SMILES	SENP8 block-1	SENP7 block	SENP6 inh	SENP8 block-2	HSP90 refold inh	SENP8 inh conf
CC1(OC(=O)C2CCCC2)C(=O)C=C2C=C3CCCCN3C=C2C1=O (configuration not stated)	57.1*	-2.0	5.9	-11.1	·	59.8*
COc1ccc(CN(C2CCCC2)S(=O)(=O)c2ccc(-n3cnnn3)cc2)cc1	43.7*	4.5	-13.8	-8.1	-0.5	22.7
COc1ccc(C2SCCN2S(=O)(=O)c2ccc(F)cc2)cc1OC (configuration not stated)	11.3	-5.2	4.8	6.8	1.8	·
O=C(Nc1ccc(S(=O)(=O)Nc2nccs2)cc1)c1ccc(F)cc1	10.4	13.0	11.0	0.7	-1.6	·
O=[N+]([O-])c1cccc(C(=Nc2cccc(Cl)c2)NO)c1	40.9*	3.0	-6.2	4.9	2.1	22.6
O=C(CSCc1ccccc1)N=Nc1c(O)[nH]c2ccccc12	35.2	3.3	9.9	0.8	-7.5	·
c1ccc(-c2nccc3ccccc23)cc1	7.2	-3.4	-22.7	-8.8	·	·
CCOC(=O)c1sc(NC(=O)c2ccc(S(=O)(=O)N(C)C)cc2)cc1C	-3.7	3.9	-2.6	-4.4	-1.0	·
Cc1ccc(C2=N/C(=C\c3cccs3)C(=O)N2Nc2ccccc2)cc1	41.5*	-3.7	-0.6	3.8	2.6	31.3
COc1cccc(OC)c1C(=O)NC(=S)N1CCCCC1c1cccnc1 (configuration not stated)	51.8*	2.5	10.5	-0.2	-3.3	15.7
CCOC(=O)c1[nH]c(C)c(C(=O)OCC(=O)N2CCCCC2C)c1C (configuration not stated)	41.0*	-14.8	-4.8	-0.3	0.5	13.8
O=c1[nH]cnc2c1ccn2C1OC(CO)C(O)C1O (configuration not stated)	41.2*	·	·	·	·	8.8
O=C(/C(=C(\[O-])c1ccccc1)[n+]1ccc2ccccc2c1)c1ccccc1	29.4	·	·	·	-2.0	·
OC[C@H]1O[C@H](OCc2ccccc2)[C@H](O[C@@H]2OC[C@@H](O)[C@H](O)[C@H]2O)[C@@H](O)[C@@H]1O	41.9*	-3.8	-6.5	-4.2	·	10.8
O=C(COC(=O)c1ccc([N+](=O)[O-])s1)NC(c1ccccc1)c1ccccc1	27.3	18.3	13.6	46.4	3.0	·
CCc1ccc(N2C(=O)C(Cl)=C(N3CCOCC3)C2=O)cc1	41.1*	9.0	-6.3	-6.7	7.2	13.4
Cc1ccc(N/C=C/c2onc(C)c2[N+](=O)[O-])cc1	53.5*	77.8*	59.6*	28.6	-10.2	14.4
O=C(Nc1nncs1)c1cc2c(s1)CCC2	-12.8	45.9	31.9	30.9	-0.8	·
CNc1ccc(/C=C2\COc3ccccc3C2=O)cc1[N+](=O)[O-]	50.2*	-18.3	-7.7	-6.4	1.1	14.3
O=[N+]([O-])c1ccccc1-c1nc(-c2ccc(Br)o2)no1	-5.4	20.6	37.8	15.4	6.3	·
Cc1ccc2oc(=O)c(/C=C(\O)C(C)(C)C)nc2c1	-7.6	4.8	2.1	0.4	1.1	·
CC1=NN(c2cc(Cl)c(S(=O)(=O)O)cc2Cl)C(=O)C1	65.9*	·	·	·	·	13.6
CC(C)Cc1csc(NC(=O)C(C)C)c1C(=O)O	19.1	-2.3	-0.4	3.3	-3.0	·
Cc1ccc(C)c(CN2C(=O)c3ccccc3S(=O)c3ccc(C(=O)N4CCN(c5ccccn5)CC4)cc32)c1 (configuration not stated)	15.2	7.7	3.2	-6.6	0.1	·
CC(C)[C@H]1C(=O)Nc2ccccc2N1C(=O)N[C@@H](Cc1ccccc1)C(=O)N[C@@H](C(=O)O)c1ccccc1	43.6*	4.5	-5.3	1.3	-2.3	12.0
SMILES	SENP8 block-1	SENP7 block	SENP6 inh	SENP8 block-2	HSP90 refold inh	SENP8 inh conf
COc1ccc(N2CCN(C(=O)C(=O)c3cc(OC)c4ccccc4c3)CC2)cc1	6.1	·	·	·	·	·
COc1cccc(NC(=O)CCN2CCN(c3ccccc3F)CC2)c1	29.7	-0.7	1.6	-9.9	5.2	·
COc1ccc(-c2cc(C(=O)Nc3ccc(C)c(C)c3)no2)cc1	1.7	5.7	-2.7	-0.4	4.0	·
O=C(COC(=O)c1cccc2c1C(=O)c1ccccc1C2=O)NC1CCCCC1	19.9	-6.9	27.5	-7.5	-0.4	·
O=C(O)CC1c2ccccc2CCN1S(=O)(=O)c1cccs1 (configuration not stated)	43.0*	-6.0	-15.6	-3.1	·	-8.8
O=C(CNc1cccc([N+](=O)[O-])c1)N/N=C/c1ccc([N+](=O)[O-])o1	40.1*	4.3	1.8	8.3	2.5	22.5
O=[N+]([O-])c1ccc(O)c(/C=N/Nc2nc3ccccc3[nH]2)c1	34.2	-8.0	30.2	22.9	-3.4	·
Nc1c(NCCCN2CCOCC2)c2ccccc2oc1=O	37.5*	0.5	5.2	4.3	0.8	-6.5
COc1ccc(Cn2c(O)c(C=Nc3ccccc3C(=O)O)c3ccccc3c2=O)cc1	35.6	-2.9	12.4	-7.7	-2.5	·
CCOC(=O)N1CCC(Nc2ccc(N3C(=O)C4CCCCC4C3=O)cc2[N+](=O)[O-])CC1 (configuration not stated)	37.8*	8.2	-21.8	0.7	-0.7	22.4
CC(NC(=O)COC(=O)c1ccc([N+](=O)[O-])o1)c1ccccc1 (configuration not stated)	57.1*	8.0	7.7	10.5	·	87.9*
O=c1cc(-c2ccc([N+](=O)[O-])cc2)c2cc3c(cc2[nH]1)OCCO3	41.9*	-9.0	-0.4	0.1	-8.0	15.5
Clc1nssc1=Nc1ccc(Br)cc1	43.6*	·	·	·	-1.7	12.0
O=C(Nc1ccc(O)cc1)C1CC=CCC1 (configuration not stated)	41.2*	1.6	4.7	-1.6	7.6	49.0*
Cn1c(CNC(=O)Nc2ccccc2Cl)nnc1SCc1ccccc1	22.8	-0.9	2.2	5.9	-0.9	·
COCCCNC(=O)c1ccc2c(c1)OCO2	44.6*	4.5	1.2	-1.9	-3.9	11.8
COc1ccc2cc3[n+](cc2c1OC)CCc1cc2c(cc1-3)OCO2	53.3*!	9.6	3.6	9.2	-4.0	32.2
N#Cc1c(N2CCOCC2)nsc1-c1ccccc1	-27.7	5.8	37.3	24.8	-0.8	·
COc1cc(NC(=O)C2CC2)c(OC)cc1NC(=O)c1ccco1	-6.4	7.4	1.6	7.3	-0.7	·
COc1ccc(C2C(C(C)=O)=C(O)C(=O)N2C)c(OC)c1 (configuration not stated)	42.1*	10.1	-4.8	-2.8	0.3	25.8
Cc1ccc(NC(=O)CS(=O)CC(=O)NCCCc2ccccc2)cc1Cl (configuration not stated)	41.0*	-0.3	-8.0	-5.0	-0.6	17.4
CCCS(=O)(=O)N1CCCC(C(=O)NCCCN2CCCC2=O)C1 (configuration not stated)	25.1	-6.8	-16.2	-7.4	-4.3	·
O=C(NC1CCCCCC1)C1CCC(=O)N(Cc2ccccc2F)C1 (configuration not stated)	0.9	-9.8	-17.2	-9.8	-0.7	·
COc1ccc(-c2nc(C#N)c(NCc3ccc(C)cc3)o2)cc1OC	-472.8	0.1	-23.8	-3.3	-4.2	·
CCc1nc2nc(C)c(NS(=O)(=O)c3ccc(CC(C)C)cc3)c(=O)n2[nH]1	12.1	-18.5	-10.8	-4.4	-2.4	·
Nc1nn(-c2ccccc2)c(N)c1N=Nc1cccc(F)c1	22.1	-4.4	17.0	-11.2	3.9	·
O=C(N/N=C/c1ccc([N+](=O)[O-])o1)c1ccccc1-n1cccc1	42.3*	1.6	2.3	3.0	-0.5	21.1
